Experiments:
[1] = target: T1, Tyrosine-protein kinase ITK/TSK (Homo sapiens) (UniProt Q08881); conditions: at 1 µM;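 also: values are mean percent inhibition of ITK from the GSK PKIS screen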
T1 sequence (whole entry): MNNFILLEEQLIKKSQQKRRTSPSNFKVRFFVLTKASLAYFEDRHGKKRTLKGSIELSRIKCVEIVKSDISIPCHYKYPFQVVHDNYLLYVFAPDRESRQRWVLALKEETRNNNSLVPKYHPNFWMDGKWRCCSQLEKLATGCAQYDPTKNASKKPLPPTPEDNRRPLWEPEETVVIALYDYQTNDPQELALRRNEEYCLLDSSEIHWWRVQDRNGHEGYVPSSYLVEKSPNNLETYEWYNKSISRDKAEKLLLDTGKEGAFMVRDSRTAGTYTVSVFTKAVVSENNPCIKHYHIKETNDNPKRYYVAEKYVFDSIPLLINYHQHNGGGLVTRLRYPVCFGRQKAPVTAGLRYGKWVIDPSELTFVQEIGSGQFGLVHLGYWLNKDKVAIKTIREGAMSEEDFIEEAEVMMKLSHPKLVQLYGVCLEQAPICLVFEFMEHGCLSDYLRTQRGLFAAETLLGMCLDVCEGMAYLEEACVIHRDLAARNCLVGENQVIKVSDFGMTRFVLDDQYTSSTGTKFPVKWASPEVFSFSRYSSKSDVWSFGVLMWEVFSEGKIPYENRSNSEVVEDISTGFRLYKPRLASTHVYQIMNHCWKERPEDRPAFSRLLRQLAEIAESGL

[2] = target: Tyrosine-protein kinase JAK1 (Homo sapiens) (UniProt P23458); conditions: at 0.1 µM
Sequence of Tyrosine-protein kinase JAK1 (Homo sapiens) (P23458 whole entry): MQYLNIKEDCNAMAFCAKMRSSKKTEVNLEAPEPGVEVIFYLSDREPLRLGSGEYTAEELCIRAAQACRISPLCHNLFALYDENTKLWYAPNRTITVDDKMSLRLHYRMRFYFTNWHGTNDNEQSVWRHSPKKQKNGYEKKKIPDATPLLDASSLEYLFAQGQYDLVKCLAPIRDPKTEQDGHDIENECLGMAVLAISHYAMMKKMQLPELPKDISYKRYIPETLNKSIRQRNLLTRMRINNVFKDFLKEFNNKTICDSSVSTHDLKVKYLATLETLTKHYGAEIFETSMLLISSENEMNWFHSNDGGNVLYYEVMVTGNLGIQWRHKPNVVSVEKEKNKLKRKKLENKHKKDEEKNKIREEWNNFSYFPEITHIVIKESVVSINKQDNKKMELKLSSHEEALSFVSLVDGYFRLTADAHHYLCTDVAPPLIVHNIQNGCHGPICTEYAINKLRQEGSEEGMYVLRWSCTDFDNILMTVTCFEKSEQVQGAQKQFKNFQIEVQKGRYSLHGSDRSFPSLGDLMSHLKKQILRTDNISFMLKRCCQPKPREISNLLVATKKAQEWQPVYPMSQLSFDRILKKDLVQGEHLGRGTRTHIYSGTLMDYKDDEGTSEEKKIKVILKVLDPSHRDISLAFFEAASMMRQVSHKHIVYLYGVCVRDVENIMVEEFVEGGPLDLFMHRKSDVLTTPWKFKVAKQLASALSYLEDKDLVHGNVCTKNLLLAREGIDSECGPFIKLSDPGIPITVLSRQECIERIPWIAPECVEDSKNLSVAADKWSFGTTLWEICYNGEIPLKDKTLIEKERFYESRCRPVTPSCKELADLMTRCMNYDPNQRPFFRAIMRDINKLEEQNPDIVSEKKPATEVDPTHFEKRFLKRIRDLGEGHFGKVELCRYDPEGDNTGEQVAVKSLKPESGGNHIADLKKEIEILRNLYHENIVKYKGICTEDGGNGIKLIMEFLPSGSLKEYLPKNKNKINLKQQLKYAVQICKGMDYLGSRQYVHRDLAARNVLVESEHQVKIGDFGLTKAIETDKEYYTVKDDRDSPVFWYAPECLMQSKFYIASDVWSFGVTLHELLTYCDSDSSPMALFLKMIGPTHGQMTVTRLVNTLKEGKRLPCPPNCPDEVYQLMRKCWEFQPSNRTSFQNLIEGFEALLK

[3] = target: Tyrosine-protein kinase JAK1 (Homo sapiens) (UniProt P23458); conditions: at 1 µM
[4] = target: Tyrosine-protein kinase JAK2 (Homo sapiens) (UniProt O60674); conditions: at 0.1 µM
[5] = target: Tyrosine-protein kinase JAK2 (Homo sapiens) (UniProt O60674); conditions: at 1 µM
[6] = target: T2, Tyrosine-protein kinase JAK3 (Homo sapiens) (UniProt P52333); conditions: at 0.1 µM
T2 sequence (whole entry): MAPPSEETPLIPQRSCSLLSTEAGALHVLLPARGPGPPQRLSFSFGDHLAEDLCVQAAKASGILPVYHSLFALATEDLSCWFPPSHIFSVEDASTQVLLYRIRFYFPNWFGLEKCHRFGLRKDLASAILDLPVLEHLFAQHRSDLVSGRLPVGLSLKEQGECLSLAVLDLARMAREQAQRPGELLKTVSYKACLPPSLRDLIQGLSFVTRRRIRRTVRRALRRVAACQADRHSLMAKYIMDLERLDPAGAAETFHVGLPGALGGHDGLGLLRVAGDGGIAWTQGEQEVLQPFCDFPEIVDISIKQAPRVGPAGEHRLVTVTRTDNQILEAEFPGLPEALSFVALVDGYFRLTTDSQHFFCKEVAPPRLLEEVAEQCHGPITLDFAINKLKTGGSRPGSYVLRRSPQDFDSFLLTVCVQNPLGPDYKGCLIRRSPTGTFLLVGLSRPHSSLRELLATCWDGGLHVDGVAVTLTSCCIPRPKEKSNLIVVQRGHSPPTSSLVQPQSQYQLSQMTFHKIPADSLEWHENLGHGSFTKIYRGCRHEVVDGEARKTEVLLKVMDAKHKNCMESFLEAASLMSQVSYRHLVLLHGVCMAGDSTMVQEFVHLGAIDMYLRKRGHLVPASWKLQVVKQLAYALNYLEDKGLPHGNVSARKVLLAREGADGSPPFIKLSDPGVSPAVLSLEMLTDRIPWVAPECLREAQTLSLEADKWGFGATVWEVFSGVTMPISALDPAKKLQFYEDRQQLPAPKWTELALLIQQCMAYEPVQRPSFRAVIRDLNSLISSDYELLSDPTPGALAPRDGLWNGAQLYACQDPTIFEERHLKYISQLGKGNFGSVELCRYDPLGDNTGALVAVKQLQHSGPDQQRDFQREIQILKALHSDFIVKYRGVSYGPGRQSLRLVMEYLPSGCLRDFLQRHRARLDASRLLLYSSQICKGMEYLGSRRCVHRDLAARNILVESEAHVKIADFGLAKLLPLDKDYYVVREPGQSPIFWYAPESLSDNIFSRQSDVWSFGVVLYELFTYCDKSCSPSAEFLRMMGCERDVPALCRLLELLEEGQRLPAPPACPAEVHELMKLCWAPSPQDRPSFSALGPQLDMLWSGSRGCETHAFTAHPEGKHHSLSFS

[7] = target: T2, Tyrosine-protein kinase JAK3 (Homo sapiens); conditions: at 1 µM
[8] = target: Vascular endothelial growth factor receptor 2 (Homo sapiens) (UniProt P35968); conditions: at 0.1 µM
Sequence of Vascular endothelial growth factor receptor 2 (Homo sapiens) (P35968 whole entry): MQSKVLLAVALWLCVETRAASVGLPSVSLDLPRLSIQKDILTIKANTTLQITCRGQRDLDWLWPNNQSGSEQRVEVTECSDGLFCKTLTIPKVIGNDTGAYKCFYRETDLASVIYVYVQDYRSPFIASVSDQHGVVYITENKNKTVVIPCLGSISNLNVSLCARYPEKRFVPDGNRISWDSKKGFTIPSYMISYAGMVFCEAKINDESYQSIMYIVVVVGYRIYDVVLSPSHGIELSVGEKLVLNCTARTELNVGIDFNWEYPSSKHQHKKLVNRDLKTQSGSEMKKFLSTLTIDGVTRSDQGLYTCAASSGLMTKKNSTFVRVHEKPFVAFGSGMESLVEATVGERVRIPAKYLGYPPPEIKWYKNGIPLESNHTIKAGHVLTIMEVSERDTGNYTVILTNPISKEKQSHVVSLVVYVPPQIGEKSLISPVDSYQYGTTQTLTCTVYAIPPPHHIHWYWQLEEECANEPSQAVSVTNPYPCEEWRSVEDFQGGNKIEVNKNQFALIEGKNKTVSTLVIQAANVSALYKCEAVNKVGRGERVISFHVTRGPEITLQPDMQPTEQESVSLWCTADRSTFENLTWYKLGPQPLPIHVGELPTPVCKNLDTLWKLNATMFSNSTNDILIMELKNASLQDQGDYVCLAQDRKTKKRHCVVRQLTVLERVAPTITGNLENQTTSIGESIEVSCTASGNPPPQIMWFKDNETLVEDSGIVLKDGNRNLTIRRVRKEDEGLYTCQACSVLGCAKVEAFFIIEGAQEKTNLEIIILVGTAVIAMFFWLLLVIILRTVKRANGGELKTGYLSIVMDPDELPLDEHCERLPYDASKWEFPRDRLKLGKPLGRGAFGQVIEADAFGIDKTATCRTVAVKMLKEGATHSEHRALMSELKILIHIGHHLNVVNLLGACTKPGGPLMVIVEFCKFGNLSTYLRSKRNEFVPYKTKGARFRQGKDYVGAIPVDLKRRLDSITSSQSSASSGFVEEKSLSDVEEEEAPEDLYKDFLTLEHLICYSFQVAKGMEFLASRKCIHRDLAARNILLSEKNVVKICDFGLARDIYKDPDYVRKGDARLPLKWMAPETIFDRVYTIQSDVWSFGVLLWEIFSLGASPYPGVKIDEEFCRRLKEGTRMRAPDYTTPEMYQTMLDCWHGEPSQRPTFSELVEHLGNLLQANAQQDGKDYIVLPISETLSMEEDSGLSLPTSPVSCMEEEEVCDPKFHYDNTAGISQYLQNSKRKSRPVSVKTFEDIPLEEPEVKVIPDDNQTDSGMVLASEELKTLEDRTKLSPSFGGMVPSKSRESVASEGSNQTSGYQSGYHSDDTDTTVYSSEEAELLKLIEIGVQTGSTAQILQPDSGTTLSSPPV

[9] = target: Vascular endothelial growth factor receptor 2 (Homo sapiens) (UniProt P35968); conditions: at 1 µM
[10] = target: Mast/stem cell growth factor receptor Kit (Homo sapiens) (UniProt P10721); conditions: at 0.1 µM
Sequence of Mast/stem cell growth factor receptor Kit (Homo sapiens) (P10721 whole entry): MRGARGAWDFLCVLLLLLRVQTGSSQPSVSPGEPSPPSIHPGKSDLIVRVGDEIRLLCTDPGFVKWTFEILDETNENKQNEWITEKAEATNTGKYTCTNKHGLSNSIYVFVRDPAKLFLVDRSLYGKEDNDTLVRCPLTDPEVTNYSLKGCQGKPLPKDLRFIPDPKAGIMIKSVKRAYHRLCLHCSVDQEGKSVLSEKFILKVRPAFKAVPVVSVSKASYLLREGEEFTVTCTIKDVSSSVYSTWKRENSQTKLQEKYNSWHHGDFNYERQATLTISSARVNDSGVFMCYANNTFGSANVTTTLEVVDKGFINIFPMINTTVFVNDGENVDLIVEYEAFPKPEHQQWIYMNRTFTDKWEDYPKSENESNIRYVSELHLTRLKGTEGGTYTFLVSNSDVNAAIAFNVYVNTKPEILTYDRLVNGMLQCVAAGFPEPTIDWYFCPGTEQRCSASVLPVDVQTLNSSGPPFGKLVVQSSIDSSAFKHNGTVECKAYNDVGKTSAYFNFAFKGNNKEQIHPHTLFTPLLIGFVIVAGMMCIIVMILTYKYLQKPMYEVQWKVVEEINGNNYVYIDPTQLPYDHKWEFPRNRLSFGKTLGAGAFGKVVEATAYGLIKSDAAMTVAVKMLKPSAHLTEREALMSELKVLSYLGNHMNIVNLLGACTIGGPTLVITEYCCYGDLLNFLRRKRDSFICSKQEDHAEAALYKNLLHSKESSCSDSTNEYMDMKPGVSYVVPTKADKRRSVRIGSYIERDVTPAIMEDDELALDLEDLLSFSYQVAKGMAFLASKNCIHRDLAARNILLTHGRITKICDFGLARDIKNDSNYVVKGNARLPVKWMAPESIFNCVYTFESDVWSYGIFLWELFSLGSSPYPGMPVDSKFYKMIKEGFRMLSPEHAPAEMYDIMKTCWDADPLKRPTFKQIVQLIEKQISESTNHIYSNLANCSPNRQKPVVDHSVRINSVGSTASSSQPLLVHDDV

[11] = target: Mast/stem cell growth factor receptor Kit (Homo sapiens) (UniProt P10721); conditions: at 1 µM
[12] = system: Mast/stem cell growth factor receptor Kit (Homo sapiens), P10721 [D816V]; conditions: at 0.1 µM
Sequence of Mast/stem cell growth factor receptor Kit (Homo sapiens), P10721 [D816V] (P10721 whole entry D816V): as the sequence (P10721 whole entry) above, with D816V counted along it

[13] = system: Mast/stem cell growth factor receptor Kit (Homo sapiens), P10721 [D816V]; conditions: at 1 µM
[14] = system: Mast/stem cell growth factor receptor Kit (Homo sapiens), P10721 [T670I]; conditions: at 0.1 µM
Sequence of Mast/stem cell growth factor receptor Kit (Homo sapiens), P10721 [T670I] (P10721 whole entry T670I): as the sequence (P10721 whole entry) above, with T670I counted along it

[15] = system: Mast/stem cell growth factor receptor Kit (Homo sapiens), P10721 [T670I]; conditions: at 1 µM
[16] = system: Mast/stem cell growth factor receptor Kit (Homo sapiens), P10721 [V560G]; conditions: at 0.1 µM
Sequence of Mast/stem cell growth factor receptor Kit (Homo sapiens), P10721 [V560G] (P10721 whole entry V560G): as the sequence (P10721 whole entry) above, with V560G counted along it

[17] = system: Mast/stem cell growth factor receptor Kit (Homo sapiens), P10721 [V560G]; conditions: at 1 µM
[18] = target: Tyrosine-protein kinase Lck (Homo sapiens) (UniProt P06239); conditions: at 0.1 µM
Sequence of Tyrosine-protein kinase Lck (Homo sapiens) (P06239 2-509 limits assumed): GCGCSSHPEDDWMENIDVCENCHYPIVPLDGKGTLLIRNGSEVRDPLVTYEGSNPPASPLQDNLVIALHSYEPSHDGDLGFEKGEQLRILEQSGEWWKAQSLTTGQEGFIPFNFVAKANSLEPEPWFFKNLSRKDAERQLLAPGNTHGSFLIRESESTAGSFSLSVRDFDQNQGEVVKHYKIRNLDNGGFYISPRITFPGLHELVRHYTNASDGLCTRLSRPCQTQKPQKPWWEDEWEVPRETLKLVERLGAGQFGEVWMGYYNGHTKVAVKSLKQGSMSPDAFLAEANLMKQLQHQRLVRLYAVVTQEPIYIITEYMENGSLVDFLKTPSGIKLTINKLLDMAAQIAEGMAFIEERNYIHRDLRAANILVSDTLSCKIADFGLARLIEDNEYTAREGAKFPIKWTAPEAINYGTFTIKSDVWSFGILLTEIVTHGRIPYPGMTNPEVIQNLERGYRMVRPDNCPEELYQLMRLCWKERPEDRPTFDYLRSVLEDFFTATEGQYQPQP

[19] = target: Tyrosine-protein kinase Lck (Homo sapiens) (UniProt P06239); conditions: at 1 µM
[20] = target: Leukocyte tyrosine kinase receptor (Homo sapiens) (UniProt P29376); conditions: at 0.1 µM
Sequence of Leukocyte tyrosine kinase receptor (Homo sapiens) (P29376 whole entry): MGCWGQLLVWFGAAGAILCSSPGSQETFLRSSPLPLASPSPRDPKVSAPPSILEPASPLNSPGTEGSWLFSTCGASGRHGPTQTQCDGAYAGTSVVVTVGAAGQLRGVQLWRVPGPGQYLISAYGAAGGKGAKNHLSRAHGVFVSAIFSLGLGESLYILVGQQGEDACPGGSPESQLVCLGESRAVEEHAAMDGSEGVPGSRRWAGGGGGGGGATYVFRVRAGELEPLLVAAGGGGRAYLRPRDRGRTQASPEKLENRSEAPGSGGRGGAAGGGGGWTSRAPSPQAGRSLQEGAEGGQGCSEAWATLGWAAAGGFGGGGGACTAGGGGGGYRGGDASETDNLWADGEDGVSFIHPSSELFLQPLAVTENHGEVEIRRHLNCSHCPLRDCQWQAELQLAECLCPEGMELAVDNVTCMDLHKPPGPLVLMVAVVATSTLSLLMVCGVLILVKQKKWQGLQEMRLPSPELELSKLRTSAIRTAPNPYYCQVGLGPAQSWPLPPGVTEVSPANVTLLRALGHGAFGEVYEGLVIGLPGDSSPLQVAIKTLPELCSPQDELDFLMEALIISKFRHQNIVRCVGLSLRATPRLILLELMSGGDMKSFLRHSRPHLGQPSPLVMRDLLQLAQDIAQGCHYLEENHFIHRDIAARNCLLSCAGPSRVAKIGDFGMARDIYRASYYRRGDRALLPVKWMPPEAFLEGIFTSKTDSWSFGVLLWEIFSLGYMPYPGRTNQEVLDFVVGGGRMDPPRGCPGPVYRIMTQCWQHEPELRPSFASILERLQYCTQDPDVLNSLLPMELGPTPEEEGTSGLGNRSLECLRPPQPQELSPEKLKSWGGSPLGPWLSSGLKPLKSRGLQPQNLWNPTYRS

Compound | inhibition [1] [%] | inhibition [2] [%] | inhibition [3] [%] | inhibition [4] [%] | inhibition [5] [%] | inhibition [6] [%] | inhibition [7] [%] | inhibition [8] [%] | inhibition [9] [%] | inhibition [10] [%] | inhibition [11] [%] | inhibition [12] [%] | inhibition [13] [%] | inhibition [14] [%] | inhibition [15] [%] | inhibition [16] [%] | inhibition [17] [%] | inhibition [18] [%] | inhibition [19] [%] | inhibition [20] [%]
Cc1ccc(C(=O)NC(C)C)cc1-c1ccc(C(=O)NCC2CC2)cc1 | -0.47 | -3.33 | -1.59 | -1.52 | -1.28 | 0.73 | 1.51 | -1.43 | 0.78 | -2.99 | -4.83 | 14.1 | -0.69 | -3.01 | -1.47 | 1.17 | 1.03 | -1.32 | 0.84 | -1.19
COc1ccc(-c2ccc3c(NC(=O)C4CC4)n[nH]c3n2)cc1 | 2.25 | 2.09 | 10.9 | -0.18 | -0.27 | -1 | 0.12 | 0.66 | 3.4 | 0.69 | 6.98 | 3.21 | 2.92 | 0.56 | 3.21 | 4.61 | 2.87 | -0.02 | 3.64 | 1.94
COc1cc(Nc2ncc3c(C)nc(-c4cccc(Oc5ccccc5)c4)n3n2)cc(OC)c1OC | 2.18 | 1.98 | -5.12 | 0.96 | 2.54 | 0.02 | 1.74 | 2.28 | 3.61 | 3.09 | 18.8 | 2.25 | 0.81 | 0.81 | -0.67 | -2.03 | 1.13 | 1.24 | 5.01 | 3.21
NCc1ccc(-n2c(-c3nonc3N)nc3cnccc32)cc1 | 2.4 | 4.99 | 5.42 | 1.95 | 2.09 | -0.04 | 1.57 | 10.5 | 22.8 | 5.81 | 10.8 | 4.7 | 2.04 | 4.14 | 5.42 | -2.06 | 2.07 | 3.81 | 4.5 | 5.22
CN(C)c1ccc2c(c1)/C(=C/Nc1ccc(S(N)(=O)=O)cc1)C(=O)N2 | 3.68 | 0.51 | 14.2 | 0.74 | 2.09 | -0.16 | 20.4 | 14.6 | 53.6 | 4.04 | 28.4 | 1.55 | 3.22 | 3.39 | 10 | -1.48 | -1.72 | 2.35 | 12.7 | 0.81
CNC(=O)c1cncc(/C=C/c2c(C)cccc2C)c1 | -3.29 | 0.62 | -1.32 | 2.87 | 2.41 | -3.28 | -0.59 | 3.77 | 3.51 | 10.7 | 51.7 | 1.76 | 0.69 | -0.72 | -0.77 | 3.1 | 17.2 | 3.11 | 30 | -1.27
COc1cc(Nc2ncc(-c3ccccc3)o2)cc(OC)c1OC | 2.92 | -8.6 | -0.54 | -0.76 | 5.24 | -0.1 | 12.7 | 7.23 | 48 | 85.4 | 98.7 | 0.53 | 0.05 | 69.3 | 94.8 | 22.2 | 80.4 | 2.17 | 25 | 0.26
O=C1Nc2ccc(I)cc2C1=Cc1cc(Br)c(O)c(Br)c1 | 1.44 | 1.44 | 2.67 | 2.54 | 3 | -0.81 | -3.69 | 5.81 | 9.7 | 5.45 | 18.4 | 2.74 | 2.13 | -0.52 | 4.39 | -4.29 | -1.08 | 3.11 | 3.54 | 4.82
O=C(Nc1n[nH]c2nc(-c3ccc(O)cc3)c(Br)cc12)C1CC1 | 3.5 | 15.5 | 55 | 3.57 | 28.4 | 11.9 | 62.2 | 36.2 | 71.6 | 17.5 | 63.1 | 9.03 | 10.1 | 3.13 | 4.94 | 2.07 | 10.8 | 6.75 | 22.2 | 62.8
CS(=O)(=O)CCNCc1ccc(-c2ccc3ncnc(Nc4ccc(OCc5ccccc5)c(Br)c4)c3c2)o1 | -2.69 | 3.52 | 3.08 | 1.19 | -1.02 | -5.54 | -5.98 | 10.1 | 11.1 | 3.38 | 3.91 | 4.87 | 2.18 | 2.66 | 1.79 | -3.28 | -1.19 | 0.4 | 4.79 | 2.96
CN1CCN(CCCNc2nc3ccc(Oc4ccc(NC(=O)Nc5cc(C(F)(F)F)ccc5F)cc4)cc3[nH]2)CC1 | -1.94 | 6.45 | 1.78 | 3.76 | 6.4 | -2.58 | 0.29 | 38.6 | 71.9 | 48.5 | 91.9 | -2.19 | 0.02 | 11.5 | 70.1 | 31.6 | 76.6 | -1.91 | 7.95 | -0.24

From ChEMBL document CHEMBL1961873, “Compounds: GSK PKIS; Assays: Nanosyn kinase panel” (2012)
